# Assay results taken from the antibiotic and cytotoxicity screens of Wong et al. (2023).
# The campaign covered roughly 39,000 compounds. About 3,300 (8.5%) were called active. The sample as a whole holds a higher share of actives than the screen did.
# Tested on: HepG2
# Experiment: cytotoxicity call (relative viability < 0.9)
# Details: 10 µM
row,Structure (SMILES),cytotoxicity call
1,C[C@H]1CCCCO[C@@H](CN(C)C(=O)Nc2ccc3c(c2)OCO3)[C@@H](C)CN([C@@H](C)CO)C(=O)c2cc(NC(=O)C3CCCCC3)ccc2O1,inactive
2,C[C@@H]1CCCCO[C@H](CN(C)C(=O)Nc2ccc(C(F)(F)F)cc2)[C@H](C)CN([C@H](C)CO)C(=O)c2cc(NC(=O)CCC(F)(F)F)ccc2O1,inactive
3,Cn1c(Nc2ccc(C(F)(F)F)cc2)nc2cc(Oc3ccnc(-c4ncc(C(F)(F)F)[nH]4)c3)ccc21,active
4,COc1cc(C(=O)NS(=O)(=O)c2ccccc2C)ccc1Cc1cn(C)c2ccc(NC(=O)OC3CCCC3)cc12,inactive
5,C[C@@H]1CN([C@H](C)CO)C(=O)c2cc(NC(=O)Cc3ccccc3)ccc2O[C@@H](C)CCCCO[C@@H]1CN(C)C(=O)Nc1cccc2ccccc12,inactive
6,CC(C)NC(=O)Nc1ccc2c(c1)CC(=O)N([C@@H](C)CO)C[C@H](C)[C@@H](CN(C)Cc1ccc(Oc3ccccc3)cc1)O2,inactive
7,COc1ccccc1CN1C(=O)c2ccccc2[C@](Cc2ccccc2I)(C(=O)NCC(C)C)[C@@H]1c1ccc(CO)cc1,inactive
8,COC(=O)C[C@@H]1CC[C@@H]2[C@H](COC[C@@H](O)CN2S(=O)(=O)c2cn(C)cn2)O1,inactive
9,COc1ccc(S(=O)(=O)Nc2ccc3c(c2)C(=O)N([C@H](C)CO)C[C@H](C)[C@H](CN(C)Cc2ccc(-c4ccccc4)cc2)O3)cc1,inactive
10,CN1CCC[C@@H](CC2c3ccccc3Sc3ccccc32)C1,active
11,CCNC(=O)C[C@@H]1C=C[C@@H](NC(=O)C2CCOCC2)[C@@H](CO)O1,inactive
12,C[C@@H]1CN([C@@H](C)CO)C(=O)Cc2cc(NC(=O)Nc3cccc4ccccc34)ccc2O[C@@H]1CN(C)C(=O)Nc1ccc(C(F)(F)F)cc1,inactive
13,COc1ccc(NC(=O)Nc2ccc3c(c2)C(=O)N([C@@H](C)CO)C[C@@H](C)[C@H](CN(C)Cc2ccc4c(c2)OCO4)OCCCC[C@@H](C)O3)cc1,inactive
14,COC(=O)c1ccc(C(=O)OC)nc1,active
15,C[C@H](CO)N1C[C@H](C)[C@@H](CN(C)Cc2ccc(C(=O)O)cc2)OCCCC[C@H](C)Oc2ccc(NC(=O)Nc3cccc4ccccc34)cc2C1=O,inactive
16,CN(C)CC(=O)N1CC2(C1)[C@@H](c1ccccc1)[C@@H](CO)N2S(C)(=O)=O,inactive
17,NNC(=S)NCc1ccc(F)cc1,inactive
18,Cc1noc(C)c1NC(=O)N(C)C[C@H]1Oc2ccc(NC(=O)C3CC3)cc2C(=O)N([C@H](C)CO)C[C@@H]1C,inactive
19,C[C@H]1CN([C@@H](C)CO)C(=O)c2cc(NC(=O)Cc3cn(C)c4ccccc34)ccc2O[C@@H]1CN(C)Cc1ccc(C(=O)Nc2ccccc2N)cc1,inactive
20,C[C@@H]1CN([C@H](C)CO)C(=O)c2cc(NS(=O)(=O)c3ccccc3)ccc2O[C@H]1CN(C)Cc1ccc(Oc2ccccc2)cc1,inactive
21,C[C@H]1CN([C@@H](C)CO)C(=O)c2cccc(NC(=O)Nc3ccc(F)cc3)c2O[C@H]1CN(C)Cc1ccc(C(F)(F)F)cc1,inactive

row,Structure (SMILES),cytotoxicity call
1,C[C@@H]1CCCCO[C@H](CN(C)C(=O)c2ccccc2)[C@@H](C)CN([C@H](C)CO)C(=O)c2cc(NS(=O)(=O)c3ccc(Cl)cc3)ccc2O1,inactive
2,C[C@@H]1CN([C@H](C)CO)C(=O)c2cc(NC(=O)C3CCCCC3)ccc2O[C@@H](C)CCCCO[C@@H]1CN(C)C(=O)CCC(F)(F)F,inactive
3,C[C@H](CO)N1C[C@H](C)[C@@H](CN(C)C(=O)NC2CCCCC2)Oc2ccc(NS(C)(=O)=O)cc2CC1=O,inactive
4,C[C@@H]1CN([C@@H](C)CO)C(=O)c2cc(NS(=O)(=O)c3ccc(F)cc3)ccc2O[C@@H](C)CCCCO[C@@H]1CN(C)C(=O)Cc1ccccc1,inactive
5,C[C@H]1CCCCO[C@@H](CN(C)Cc2ccccc2)[C@@H](C)CN([C@@H](C)CO)C(=O)c2cc(NC(=O)Nc3cccc4ccccc34)ccc2O1,active
6,C[C@H](CO)N1C[C@H](C)[C@H](CN(C)CC2CCCCC2)OCCCC[C@H](C)Oc2ccc(NC(=O)NC3CCCCC3)cc2C1=O,inactive
7,COc1ccc(S(=O)(=O)Nc2ccc3c(c2)C(=O)N([C@@H](C)CO)C[C@H](C)[C@@H](CN(C)C(=O)Nc2ccc(C(F)(F)F)cc2)OCCCC[C@@H](C)O3)cc1,active
8,C[C@@H]1CN([C@H](C)CO)C(=O)c2cc(NC(=O)Cn3cnnn3)ccc2O[C@@H]1CN(C)C(=O)Nc1ccc(F)cc1,inactive
9,CN1C(=O)c2cc(NS(C)(=O)=O)ccc2OC[C@@H]2O[C@H](CC(=O)N3CCOCC3)CC[C@@H]21,inactive
10,Cc1cc(=O)n2c(C)nnc2[nH]1,inactive
11,C[C@H]1CCCCO[C@@H](CN(C)Cc2ccc3c(c2)OCO3)[C@@H](C)CN([C@@H](C)CO)C(=O)c2cc(NS(=O)(=O)c3ccc(F)cc3)ccc2O1,inactive
12,CC(C)NC(=N)NC(=N)Nc1ccc(Cl)cc1.Cl,active
13,C[C@H](CO)N1C[C@H](C)[C@@H](CN(C)C(=O)Nc2ccccc2)Oc2ccc(NC(=O)Cn3cnnn3)cc2C1=O,inactive
14,C[C@@H]1CN([C@@H](C)CO)C(=O)c2cc(NS(=O)(=O)c3ccc(Cl)cc3)ccc2O[C@@H](C)CCCCO[C@@H]1CN(C)CC1CCCCC1,inactive
15,Cc1ccc(S(=O)(=O)Nc2ccc3c(c2)C(=O)N([C@@H](C)CO)C[C@H](C)[C@H](CN(C)Cc2ccc4c(c2)OCO4)OCCCC[C@H](C)O3)cc1,inactive
16,C[C@@H]1CN([C@@H](C)CO)C(=O)c2cc(NC(=O)Nc3ccc4c(c3)OCO4)ccc2O[C@@H]1CN(C)Cc1ccc(Cl)c(Cl)c1,active
17,CC(C)NC(=O)N(C)C[C@H]1Oc2ccc(NS(=O)(=O)c3ccc(Cl)cc3)cc2C(=O)N([C@H](C)CO)C[C@@H]1C,inactive
18,C[C@@H]1CN([C@@H](C)CO)C(=O)c2cc(NS(C)(=O)=O)ccc2O[C@@H](C)CCCCO[C@@H]1CN(C)C(=O)CCCN(C)C,inactive
19,C[C@H](CO)N1C[C@H](C)[C@H](CN(C)Cc2ccc(C(F)(F)F)cc2)OCCCC[C@H](C)Oc2ccc(NS(=O)(=O)c3cccs3)cc2C1=O,active
20,CC(C)NC(=O)N(C)C[C@@H]1Oc2c(NS(=O)(=O)c3cn(C)cn3)cccc2C(=O)N([C@H](C)CO)C[C@H]1C,inactive
21,COc1ccc(CN(C)C[C@@H]2OCCCC[C@H](C)Oc3ccc(NC(=O)Nc4ccccc4)cc3C(=O)N([C@H](C)CO)C[C@H]2C)cc1,inactive

row,Structure (SMILES),cytotoxicity call
1,C[C@@H]1CCCCO[C@@H](CN(C)CC2CCCCC2)[C@H](C)CN([C@H](C)CO)C(=O)c2cc(NC(=O)Cc3ccccc3)ccc2O1,inactive
2,CC(=O)n1cc([C@@H]2C=C(C(=O)NCc3ccccc3)O[C@H](OCc3ccc(CO)cc3)C2)c2ccccc21,inactive
3,O=C(C[C@@H]1CC[C@H](NC(=O)CN2CCOCC2)[C@@H](CO)O1)NC1CCC1,inactive
4,C[C@@H]1CCCCO[C@@H](CN(C)Cc2ccc(Cl)c(Cl)c2)[C@H](C)CN([C@H](C)CO)C(=O)c2cc(NS(=O)(=O)c3cccs3)ccc2O1,inactive
5,CNC(=O)C[C@H]1CC[C@@H]2[C@H](COC[C@@H](O)CN2C(=O)c2ccccn2)O1,inactive
6,C[C@@H]1CN([C@@H](C)CO)C(=O)Cc2cc(NC(=O)C3CCCCC3)ccc2O[C@H]1CN(C)Cc1ccc(Oc2ccccc2)cc1,inactive
7,C[C@@H]1CCCCO[C@@H](CN(C)S(=O)(=O)c2ccccc2)[C@H](C)CN([C@@H](C)CO)C(=O)c2cc(NS(=O)(=O)c3ccc(Cl)cc3)ccc2O1,inactive
8,O=c1ccn(C2OC(CO)C(O)C2O)c(=O)[nH]1 (stereo unspecified),inactive
9,COc1ccccc1CN1C(=O)c2ccccc2[C@](Cc2ccccc2I)(C(=O)NC2CC2)[C@@H]1c1ccc(CO)cc1,active
10,Cc1noc(C)c1S(=O)(=O)Nc1ccc2c(c1)C(=O)N([C@H](C)CO)C[C@@H](C)[C@@H](CN(C)Cc1ccc(C(=O)O)cc1)O2,inactive
11,COc1ccc(NC(=O)N(C)C[C@H]2Oc3ccc(NC(=O)CCCCCC(=O)Nc4ccccc4N)cc3C(=O)N([C@@H](C)CO)C[C@H]2C)cc1,inactive
12,COc1ccc(CN(C)C[C@@H]2OCCCC[C@@H](C)Oc3ccc(NC(=O)Nc4ccc(OC)cc4)cc3C(=O)N([C@H](C)CO)C[C@@H]2C)cc1,inactive
13,Cc1cc([N+](=O)[O-])nn1CC(=O)NC(C)C,inactive
14,O=C1c2ccccc2[C@](Cc2ccccc2I)(C(=O)NCc2ccccc2)[C@H](c2ccc(CO)cc2)N1C1CCCCC1,inactive
15,O=C(NCC1CC1)[C@@H]1[C@@H](CO)[C@@H]2Cn3c(cccc3=O)[C@H]1N2C(=O)c1cccnc1,inactive
16,O=c1c(O)cc([C@H]2Oc3cc(O)cc(O)c3C[C@H]2O)c2cc([C@H]3Oc4cc(O)cc(O)c4C[C@H]3O)cc(O)c(O)c1-2,inactive
17,C[C@@H]1CCCCO[C@@H](CN(C)S(C)(=O)=O)[C@@H](C)CN([C@H](C)CO)C(=O)c2cc(NS(C)(=O)=O)ccc2O1,inactive
18,O=c1[nH]ncn1-c1ccccc1,inactive
19,Cc1noc(C)c1S(=O)(=O)Nc1ccc2c(c1)C(=O)N([C@@H](C)CO)C[C@@H](C)[C@@H](CN(C)Cc1ccccc1)OCCCC[C@H](C)O2,inactive
20,Cl.O=c1n(CCCN2CCN(c3cccc(Cl)c3)CC2)nc2ccccn12,inactive
21,C[C@@H]1CN([C@H](C)CO)C(=O)c2cc(NC(=O)Nc3ccc4c(c3)OCO4)ccc2O[C@@H](C)CCCCO[C@@H]1CN(C)Cc1ccc(Cl)c(Cl)c1,active
